In PubChem BioAssay (NCI) one finds growth data, which are given here for 39 compounds.

Compounds without any hit were thinned out: in the full panel of roughly 83,000, 20% have a hit.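 Growth was measured after 48 h exposure to one concentration of compound in 96-well plates. Values under 10 count as active.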 Activity calls are given as the source filed them.

For one assay, the system named is TK-10 renal. As to the kind of experiment: NCI-60 one-dose screen, 48 h (100 = growth as untreated, 0 = no growth, -100 = all killed). The settings on record: 10 µM unless noted.
`Cn1c2c(Cl)c(Cl)ccc2c2ccn3c(=O)c4ccccc4nc3c21`: the growth was 162% (inactive).

As for `CSc1[nH]c2ncnc(N)c2c1C#N`, the growth was 85.4% (inactive).

For `CCN(CC)CCCC(C)NCCCNc1cccc2cccnc12` (centres undefined), the growth was 97.7% (inactive).

As to `C=CC[N+]1(CC)CCN=C1CCCCCCCCCCCCCCCCC` (centres undefined), the growth was -94.2% (active).

Take `CCN(CC)CCCNc1cc(OC)cc2nc3cc(Cl)ccc3nc12`: the growth was -15.5% (active).

As to `CCCCCCCCCCNC(=O)CCl`, the growth is 83.8% (inactive).

Regarding `CCOC(=S)SCc1ccc(Cl)cc1`, the growth was 105% (inactive).

As for `O=C(O)c1ccc2c(c1Sc1ccccc1)C(=O)c1ccccc1C2=O`, the growth is 86.5% (inactive).

Turning to `CCN(CC)CC(C)Nc1ccc([N+](=O)[O-])c2sc3ccccc3c(=O)c12` (centres undefined), the growth is 49.5% (inactive).

For `Cc1cc2c(cc1C)NC1=C(N2)OC(c2c3ccccc3cc3ccccc23)C1=O` (centres undefined), the growth was 107% (inactive).

In the case of `O=C(Nc1ccc(CN2CCOCC2)cc1)c1[nH]ncc1Nc1ncnc2sccc12`, the growth was 8.06% (active).

Regarding `CCOC(=O)C(C#N)C1CCCCC1` (centres undefined), the growth was 91.5% (inactive).

`Nc1cccc(NC(=O)C(=O)Nc2cccc(N)c2)c1`: the growth was 122% (inactive).

In the case of `CN(CC(=O)N(Cc1ccc(C2CCCCC2)cc1)c1ccc(C(=O)NO)cc1)S(=O)(=O)c1c(F)c(F)c(F)c(F)c1F`, the growth is 87.4% (inactive).

As for `CCN(CC)c1ccc(/C=C/C2=[N+](C)c3ccccc3C2(C)C)cc1`, the growth is 28.7% (inactive).

Take `CN(C)c1ccc(/C=C(\C#N)c2nc3ccccc3s2)cc1`: the growth is 121% (inactive).

Take `CCN(CC)CC(O)CNc1c2ccc([N+](=O)[O-])cc2nc2cc(OC)c(OC)cc12` (centres undefined): the growth is 2.27% (active).

As to `COc1nc2c(cc1S(=O)(=O)c1ccccc1)CCc1c-2cnn1-c1ccc(Cl)cc1`, the growth is 110% (inactive).

On to `Cc1cc(-c2nc3ccccc3s2)ccc1NC(=O)COc1ccc(Cl)cc1`, for which the growth is 53.7% (inactive).

As to `N#Cc1c(N)nc(N)nc1Nc1ccc(Br)cc1`, the growth was 125% (inactive).

For `CCN(CC)CC(C)(C)C(=O)/C=C/c1ccccc1`, the growth is 91.5% (inactive).

With `CNc1cc2nc3cc(NC)c(C)cc3cc2cc1C`, the growth was 24.5% (inactive).

In the case of `O=C(COc1cccc(/C=C2/Oc3ccccc3C2=O)c1)Nc1nccs1`, the growth was 83.7% (inactive).

On to `O=C(Cc1ccccc1)c1ccc(Cl)cc1`, for which the growth was 99.5% (inactive).

Regarding `O=C(O)c1cccnc1Br`, the growth was 113% (inactive).

The next assay relates to ACHN renal. The description is as above. Conditions: 10 µM unless noted.
Regarding `Cc1ccc2c(c1)n([O-])c1cc(Cl)ccc1[n+]2=O`, the growth was 114% (inactive).

In the case of `CN1/C(=C\C=C\C2=[N+](C)c3ccccc3C2(C)C)C(C)(C)c2ccccc21`, the growth is 1.47% (active).

As to `CC/C(=C(\c1ccccc1)c1ccc(OCCNC)cc1)c1ccccc1`, the growth is -95% (active).

On to `CCN(CC)Cc1cc(Nc2c3ccc(Cl)cc3nc3c(C)cccc23)ccc1O`, for which the growth is -86.4% (active).

As for `C=CC[N+]1(CCO)CCN=C1CCCCCCCCCCCCC` (centres undefined), the growth is -91.9% (active).

Take `N#Cc1ccc(NC(=O)Nc2ccc(Cc3ccc(NC(=O)Nc4ccc(C#N)cc4)cc3)cc2)cc1`: the growth was 31.2% (inactive).

On to `CC1=NNC(=O)C1C` (centres undefined), for which the growth was 103% (inactive).

Turning to `COc1nc2c(cc1S(=O)(=O)c1ccccc1)CCc1c-2cnn1Cc1ccccc1`, the growth was 71.7% (inactive).

`O=C(/C=C\c1ccc2ccccc2n1)c1cc(Cl)ccc1O`: the growth is 89.5% (inactive).

`CCc1ccc(C(c2ccc(CC)cc2)C(Cl)(Cl)CCl)cc1`: the growth was 97.6% (inactive).

With `C=CCSc1nnc(-c2ccc(C(C)(C)C)cc2)n1-c1cccc(C(F)(F)F)c1`, the growth was 36.3% (inactive).

`CSc1ncnc2c1ncn2C1CCCO1` (centres undefined): the growth was 99% (inactive).

Consider `OCC1C2C=CC(C2)C1CO` (centres undefined), for which the growth was 105% (inactive).

On to `Cc1ccc(/C=C2\Oc3cc(OCC(=O)c4ccc(Cl)cc4)ccc3C2=O)cc1`, for which the growth was 95.2% (inactive).

As to `Cn1c2c(Cl)c(Cl)ccc2c2ccn3c(=O)c4ccccc4nc3c21`, the growth was 93% (inactive).

As for `CSc1[nH]c2ncnc(N)c2c1C#N`, the growth was 97.4% (inactive).

As for `CCN(CC)CCCC(C)NCCCNc1cccc2cccnc12` (centres undefined), the growth is 108% (inactive).

As to `C=CC[N+]1(CC)CCN=C1CCCCCCCCCCCCCCCCC` (centres undefined), the growth was -86.6% (active).

In the case of `CCN(CC)CCCNc1cc(OC)cc2nc3cc(Cl)ccc3nc12`, the growth is 3.95% (active).

In the case of `CCCCCCCCCCNC(=O)CCl`, the growth is 78% (inactive).

With `CCOC(=S)SCc1ccc(Cl)cc1`, the growth is 98.1% (inactive).

Consider `O=C(O)c1ccc2c(c1Sc1ccccc1)C(=O)c1ccccc1C2=O`, for which the growth was 95.3% (inactive).

As to `CCN(CC)CC(C)Nc1ccc([N+](=O)[O-])c2sc3ccccc3c(=O)c12` (centres undefined), the growth is 7.58% (active).

For the compound `Cc1cc2c(cc1C)NC1=C(N2)OC(c2c3ccccc3cc3ccccc23)C1=O` (centres undefined), the growth is 29% (inactive).

In the case of `O=C(Nc1ccc(CN2CCOCC2)cc1)c1[nH]ncc1Nc1ncnc2sccc12`, the growth was 2.49% (active).

As to `CCOC(=O)C(C#N)C1CCCCC1` (centres undefined), the growth is 99.4% (inactive).

Consider `Nc1cccc(NC(=O)C(=O)Nc2cccc(N)c2)c1`, for which the growth was 85.8% (inactive).

Regarding `CN(CC(=O)N(Cc1ccc(C2CCCCC2)cc1)c1ccc(C(=O)NO)cc1)S(=O)(=O)c1c(F)c(F)c(F)c(F)c1F`, the growth is 79.6% (inactive).

With `CCN(CC)c1ccc(/C=C/C2=[N+](C)c3ccccc3C2(C)C)cc1`, the growth was -1.03% (active).

`CN(C)c1ccc(/C=C(\C#N)c2nc3ccccc3s2)cc1`: the growth is 101% (inactive).

With `CCN(CC)CC(O)CNc1c2ccc([N+](=O)[O-])cc2nc2cc(OC)c(OC)cc12` (centres undefined), the growth was 11.1% (inactive).

As to `COc1nc2c(cc1S(=O)(=O)c1ccccc1)CCc1c-2cnn1-c1ccc(Cl)cc1`, the growth was 102% (inactive).

Take `Cc1cc(-c2nc3ccccc3s2)ccc1NC(=O)COc1ccc(Cl)cc1`: the growth is 95.5% (inactive).

As for `N#Cc1c(N)nc(N)nc1Nc1ccc(Br)cc1`, the growth is 89% (inactive).

With `CCN(CC)CC(C)(C)C(=O)/C=C/c1ccccc1`, the growth is 43.1% (inactive).

Regarding `CNc1cc2nc3cc(NC)c(C)cc3cc2cc1C`, the growth is 20.6% (inactive).

`O=C(COc1cccc(/C=C2/Oc3ccccc3C2=O)c1)Nc1nccs1`: the growth is 112% (inactive).

For `O=C(Cc1ccccc1)c1ccc(Cl)cc1`, the growth is 103% (inactive).

Take `O=C(O)c1cccnc1Br`: the growth was 99.6% (inactive).
